# Experimental data taken from ChEMBL document CHEMBL4296182, “CO-ADD screening of NIH NCI Diversity Set V”.
# For part of these data: Potency and affinity values are given separately.
# Tests used:
# [1] = system: Staphylococcus aureus; assay: Antibacterial activity against Staphylococcus aureus MRSA ATCC 43300 (CO-ADD:GP_020); MIC in CAMBH media using NBS plates, by Resazurin F(560/590); assay type: functional; details: Concentration 20 uM, ASSAY_TEST Inhibition of Bacterial Growth, detection method Resazurin, Fluorescence (ex560/em590), MEDIA CAMHB, plate type 384well, CORNING #3640, time 18 hr
# [2] = system: Acinetobacter baumannii; assay: Antibacterial activity against Acinetobacter baumannii ATCC 19606 (CO-ADD:GN_034); MIC in CAMBH media using NBS plates, by Resazurin F(560/590); assay type: functional; details: Concentration 20 uM, ASSAY_TEST Inhibition of Bacterial Growth, detection method Resazurin, Fluorescence (ex560/em590), MEDIA CAMHB, plate type 384well, CORNING #3640, time 18 hr
# [3] = system: Escherichia coli; assay: Antibacterial activity against Escherichia coli ATCC 25922 (CO-ADD:GN_001); MIC in CAMBH media using NBS plates, by Resazurin F(560/590); assay type: functional; details: Concentration 20 uM, ASSAY_TEST Inhibition of Bacterial Growth, detection method Resazurin, Fluorescence (ex560/em590), MEDIA CAMHB, plate type 384well, CORNING #3640, time 18 hr
# [4] = system: Klebsiella pneumoniae; details: Concentration 20 uM; ASSAY_TEST Inhibition of Bacterial Growth; detection method Absorption (OD600); MEDIA CAMHB; plate type 384well; NBS; CORNING #3640; time 18 hr
# [5] = system: Candida albicans; details: 20 µM
# [6] = system: Cryptococcus neoformans; details: Concentration 20 uM; ASSAY_TEST Inhibition of Fungal Growth; detection method Resazurin; Absorption (OD600-OD570); plate type 384well; NBS; CORNING #3640
SMILES,Inhibition [1],Inhibition [2],Inhibition [3],Inhibition [4],Inhibition [5],Inhibition [6]
c1ccc(/N=N/N2CCOCC2)cc1,10.43%,-20.45%,2.82%,4.01%,17.7%,-10.19%
CCOc1ccc(NC(=O)N(O)C2(C#N)CCCCC2)cc1,13.16%,8.44%,2.02%,18.05%,5.54%,-2.32%
CN1CCC(=C2c3ccccc3C(O)c3ccccc32)CC1 (centres undefined),1.61%,-19.91%,15.16%,2.29%,0.03%,-16.59%
Oc1cccc2cnccc12,-5.81%,3.26%,3.71%,12.61%,1%,3.35%
Cc1cnc2cc(Cl)ccc2c1SCC(=O)O,2.5%,10.23%,1.72%,11.14%,11.6%,-9.96%
Cc1cc2c(c(C#N)c1C)NC=NC2C (centres undefined),11.79%,-0.59%,15.46%,8.12%,-2.89%,-13.76%
O=C1c2ccccc2C(=O)c2[nH]cnc21,-4.2%,-6.06%,-19.22%,13.37%,6.65%,21.89%
COc1cc2c(cc1OC)C(=O)Cc1ccc3c(c1CN(C)CC2)OCO3,7.05%,12.34%,18.89%,9.37%,-0.52%,-7.07%
CC(=O)[C@H]1CC[C@H]2[C@@H]3CCC4=CC(=O)CC[C@]4(C)[C@@]3(F)[C@@H](O)C[C@]12C,0.89%,-16.68%,9.76%,7.06%,0.8%,-7.75%
COCC(=O)Oc1cc(-c2ccc(C)cc2C)c(OC(=O)COC)c(-c2ccc(C)cc2C)c1,8.14%,-8.27%,6.56%,4.04%,7.18%,-1.11%
Sc1ncnc2c1ncn2C1CCCC1,12.18%,-2.05%,10.82%,10.23%,3.52%,-6.41%
CC(=O)OCCn1c2nc(=O)[nH]c(=O)c-2nc2cc(C)c(C)cc21,-0.64%,-11.64%,4.08%,3.5%,-0.26%,-7.97%
O=S1(=O)CSCS(=O)(=O)C1,-12.69%,-2.62%,-18.14%,0.72%,5.55%,27.89%
Nc1ccc(/C=C/c2ccc3ncccc3c2)cc1,-2.75%,-9.02%,3.29%,1.77%,2.51%,-10.25%
Cc1cccc(N2CCN(CC(O)COc3ccc(Cl)cc3)CC2)c1 (centres undefined),13.02%,4.97%,5.23%,7.2%,0.39%,-12.55%
O=C(O)/C(Cc1c[nH]nn1)=N\O,-3.12%,-10.75%,6.44%,7.49%,2.24%,-5.01%
CCCCNc1cc(Cl)nc(N)n1,19.23%,-9.43%,4.85%,9.91%,0.7%,-8.27%
CCOC(=O)CCCN(c1[nH]c(C)c(C)c1C#N)S(=O)(=O)c1ccc(C)cc1,20.71%,-4.29%,15.68%,14.1%,-2.66%,-4.37%
CCCCCCCCCCCCC(NC(C)=O)(C(=O)OCC)C(=O)OCC,14.33%,7.7%,5.2%,18.57%,7.18%,-2.7%
Nc1[nH]nc2nc(-c3ccccc3)nc(O)c12,-2.47%,-10.04%,2.06%,6.75%,-0.22%,-3.34%
COc1cc2c(cc1OC)C(C1(O)CCCCC1)NCC2 (centres undefined),18.67%,-1.81%,15.36%,-0.68%,-2.01%,-12.78%
COC(=O)C1CC(O)C(O)C(O)C1 (centres undefined),17.7%,-10.09%,12.92%,15.79%,1.86%,-4.69%
O=c1cc(-c2ccc(O)cc2)oc2c(O)c(O)c(O)c(O)c12,7.67%,-15.85%,3.54%,11.62%,6.97%,-2.27%
O=C(c1cccnc1)N1CCN(c2ccccc2Cl)CC1,7.8%,-13.63%,10.26%,11.81%,2.66%,-13.57%
CCCCOc1ccc(Nc2cc(Cl)ccc2C(=O)O)cn1,11.44%,0.16%,4.02%,9.69%,10.4%,-7.88%

SMILES,Inhibition [1],Inhibition [2],Inhibition [3],Inhibition [4],Inhibition [5],Inhibition [6]
O=C(CC1(O)CCCCC1)OC1CCCC1,-23.97%,3.29%,-15.82%,-7.74%,2.66%,30.45%
Nc1nc(O)c2nn(-c3ccccc3)nc2n1,7.59%,-13.43%,5.48%,0.39%,-3.03%,29.86%
Nc1ccc(C(=O)C(=O)c2ccc(N)cc2)cc1,-28.54%,-4.51%,-16.8%,1.88%,2.62%,25.61%
O=C(Nc1ccc(C2=NCCCN2)cc1)Nc1ccc(C2=NCCCN2)cc1,7.85%,9.82%,-5.49%,24.63%,1.67%,-6.84%
O=C(/C=C\c1ccc2ccccc2n1)c1cc(Cl)ccc1O,-11.69%,-4.27%,-19.12%,3.11%,16.4%,-1.96%
Cc1ccc(NC(=O)Nc2ccccc2C(N)=O)cc1,-6.86%,-15.18%,6.22%,4.47%,1.66%,-13.76%
CC(C)(c1cc(Cl)c(O)c(CN2CCOCC2)c1)c1cc(Cl)c(O)c(CN2CCOCC2)c1,-6.13%,0.12%,12.95%,0.6%,-1.62%,-0.13%
C=CCc1ccccc1OCC(=O)O,3.16%,-9.95%,10.02%,15.59%,5.01%,1.51%
CC(C)c1cc(C(C)C)n2nc(N)nc2n1,6.67%,8.95%,5.1%,0.39%,-0.42%,-7.51%
Cl.O=C(O)c1ccc(NCc2nc3ccccc3[nH]2)cc1,0.21%,-0.88%,-3.07%,12.5%,1.6%,-6.81%
Nc1nc(N)c(/C=N/c2ccc(Br)cc2)c(Nc2ccc(Br)cc2)n1,-2.53%,-11.54%,5.75%,-1.66%,-1.08%,1.82%
C[C@@H]1C[C@H]2OC(=O)[C@@]3(C)CCC[C@@](C)([C@@H]23)[C@@]1(O)CCc1ccoc1,-8.43%,-3.35%,-14.05%,4.6%,-0.12%,-1.32%
CCOC(=O)c1ccc(NC(=O)Oc2cc(C)c(Cl)cc2C(C)C)cc1,20.21%,9.47%,4.16%,12.01%,4.36%,-1.17%
CCCCn1cnc2c(S)nc(N)nc21,6.68%,-8.46%,-1.37%,7.23%,1.37%,-12.06%
N=C(N)Nc1nc2cc([N+](=O)[O-])ccc2[nH]1,9.17%,-6.93%,5.92%,26.99%,-2.1%,-6.56%
Nc1c(Cl)ncnc1NCCO,-0.51%,-7.14%,3.3%,8.13%,2.14%,-0.36%
O=C(CC1C=Cc2ccccc2N1C(=O)c1ccccc1)c1ccccc1 (centres undefined),3.75%,6.29%,9.32%,9.71%,2.1%,-5.82%
O=C1CSCc2nc3ccccc3n21,4.29%,-8.34%,5.14%,18.88%,1.65%,-7.32%
C#CCOCC1CN(c2ccccc2)C(=O)O1 (centres undefined),-1.12%,12.08%,6.4%,9.96%,6.35%,-15.19%
CNC(=O)OCN1C(=O)C2CC=CCC2C1=O (centres undefined),7.25%,-15.92%,10%,2.19%,-1.86%,-13.88%
O=C(Nc1cccc(Cl)c1)Nn1cnnc1,17.05%,8.62%,2.61%,6%,3.98%,-3.41%
CC(C)CNC(=O)/C=C\C(=O)O,-0.87%,-6.9%,-14.17%,9.3%,3.69%,32.61%
c1ccc(-c2nc(-c3ccccn3)nc(-c3ccccn3)n2)nc1,2.88%,10.22%,-0.02%,10.56%,2.65%,-6.65%
Cc1ccc(Nc2nnc(-c3ccc4c(c3)OCO4)o2)c(C)c1,30.86%,-8.42%,5.86%,21.23%,28.8%,-3.73%
